Experimental data: the OligoGym collection

Biological target: AWAT2
Assay: pooled miR-30 sensor sort-seq; sequence = guide strand
Details: shRNA
Also: reference of the scale not given here.

In order of rising sensor-assay potency score (higher = more potent):
1. TAAGAATAAGCACAGTGACAGG  -1.65
2. TCTTGGTGAAGCCACGTCCATA  -1.6
3. TTCTTGGGACTATCTCACCAGT  -1.17
4. ATAAGCACAGTGACAGGCCAGT  -0.973
5. TTGACAGCAATCACAGTGGTTG  -0.667
6. TTAGCCACGATCTCCTGGCTTG  -0.416
7. ATATTTAGCCACGATCTCCTGG  -0.175
8. TTGAGAGGGAAATAATCGCTGT  -0.0931
9. ATAATCGCTGTAGTGTTTCCAC  -0.0859
10. TGAGATACCAAACTTGGTCTTA  -0.0616
11. TATTTAGCCACGATCTCCTGGC  -0.00517
12. TAGACATTACATATTCTCTGAG  0.0457

Biological target: B3GNT9
Assay: as above
Details: shRNA

In order of falling sensor-assay potency score (higher = more potent):
1. TTCACGAACACATCTGCGTCGC  0.331
2. TGTAGTACTTGCTAGCCCGCGT  -0.0178
3. TTAGGTTAAAAAAGGTGTCGTC  -0.179
4. TAGAAAGTGGATCTCCTTGAGC  -0.561
5. TCGGGTAACTGGAACGCGCGGG  -0.607
6. AAGTGGATCTCCTTGAGCGTTA  -0.755
7. TGCACTACAACCAGCTCACGGT  -0.863
8. TTAATGAGCAGTGGAAACCGCC  -0.997
9. AAAAACGAAGCGCACGTCGGGG  -1.1
10. TAGTACTTGCTAGCCCGCGTGC  -1.22
11. AATTACGTCACCAGCAAGCAGG  -1.35
12. TCGGGGATGTAGTACTTGCTAG  -1.49
